For the assay, the target named is Protein S100-A4 (Homo sapiens) (UniProt P26447). The assay is described as follows: S100A4-myosin IIA binding inhibitor potency, dose response, biochemical, fluorescence polarization, cherry-picked hits (AID 687001).

In PubChem BioAssay AID687001 (Broad Institute, 2013) one finds outcome data, which are given here for 77 compounds.

Results with a measured potency or affinity are listed apart. Active and inactive are the calls of the source.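 Rule for the calls: active = signal-lowering compounds whose fitted half-maximal concentration is at or below twice the top tested dose in every run; inconclusive = runs disagree, flat 30 to 70% inhibition, or poor curve fit; inactive = the rest.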

Protein S100-A4 (Homo sapiens), sequence (P26447 whole entry, looked up): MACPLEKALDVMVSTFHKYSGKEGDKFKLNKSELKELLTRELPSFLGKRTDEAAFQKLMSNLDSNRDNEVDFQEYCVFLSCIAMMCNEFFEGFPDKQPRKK

In the case of `CC1CCN(C(=O)CSc2n[nH]c(-c3cccs3)n2)CC1`, the result was inactive.

Take `CCNC(=O)[C@H]1N[C@H]2c3ccc(-c4cccc(C(=O)N(C)C)c4)c(=O)n3C[C@H]2[C@@H]1CO`: the outcome was inactive.

In the case of `Cc1cccc(C)c1NC(=O)CN1CCN(c2ccc(C(F)(F)F)cn2)CC1`, the compound was classed as inactive.

Take `CC(=O)c1c(C)[nH]c(C(=O)OCc2csc(CC(=O)Nc3ccccc3C)n2)c1C`: the outcome was inactive. The result for `COc1cc(O)c(C(=O)O)c(CCc2ccccc2)c1` reads “inactive”; that for `C[C@H]1CN([C@@H](C)CO)C(=O)CCCn2nncc2CO[C@H]1CN(C)S(=O)(=O)c1ccc2c(c1)OCCCO2`, “inactive”. The result for `C[C@@H]1CCCCO[C@@H](CN(C)CC2CCCCC2)[C@@H](C)CN([C@H](C)CO)C(=O)c2cc(NS(=O)(=O)c3cn(C)cn3)ccc2O1` reads “inactive”; that for `CC(C)CC#Cc1ccc([C@@H]2[C@H](CO)N3C(=O)CN(C(=O)c4ccccn4)C[C@@H]23)cc1`, “inactive”; that for `O=C(NNC(=O)c1ccccc1F)c1cccc(-n2cccc2)c1`, “inactive”. To `C[C@@H]1CCCCO[C@@H](CN(C)S(=O)(=O)c2cn(C)cn2)[C@H](C)CN([C@@H](C)CO)C(=O)c2cc(NC(=O)C3CCCCC3)ccc2O1` belongs “inactive”. For `COc1cc(S(=O)(=O)N2CCOCC2)cc(C(=O)c2nccn2C)c1OC`, the call was inactive. With `CNC[C@@H]1OCCCC[C@@H](C)Oc2ccc(NS(=O)(=O)c3cccs3)cc2C(=O)N([C@H](C)CO)C[C@H]1C`, the call was inactive. The result for `C[C@H](CO)N1C[C@H](C)[C@H](CN(C)CC2CC2)OCc2ccccc2-c2c(n(C)c3ccccc23)C1=O` reads “inactive”; that for `CCCC(=O)Nc1ccc2c(c1)OC[C@H](C)N(CCC(F)(F)F)C[C@H](C)[C@@H](OC)CN(C)C2=O`, “inactive”. Consider `COc1ccc(CN(C)C[C@H]2OCCCC[C@@H](C)Oc3ccc(NC(=O)Nc4ccc5c(c4)OCO5)cc3C(=O)N([C@H](C)CO)C[C@H]2C)cc1`, for which the compound was called inactive.

For `O=C(COC(=O)Cc1ccc(F)cc1)Nc1ccc2[nH]c(=O)[nH]c2c1`, the compound was classed as inactive.

Take `C[C@H]1CN([C@@H](C)CO)C(=O)c2cc(-c3cccc(C#N)c3)cnc2O[C@@H]1CN(C)Cc1cccnc1`: the call was inactive.

Regarding `ON(CCc1ccncc1)Cc1ccccc1`, the compound was called inactive. To `CCC(=O)N1[C@@H]2c3ccc(-c4ccncc4)c(=O)n3C[C@H]1[C@H](CO)[C@H]2C(=O)NC1Cc2ccccc2C1` belongs “inactive”; to `O=C(CSc1ccc(Cl)cc1)NC1CC1`, “inactive”. As for `COc1ccc(C#Cc2ccc([C@H]3[C@H]4CN(S(=O)(=O)c5ccccc5)CCCCN4[C@H]3CO)cc2)cc1`, the result was inactive. The result for `Cc1noc(C)c1NC(=O)N(C)C[C@H]1OCCCC[C@H](C)Oc2ccc(NS(=O)(=O)c3ccc(F)cc3)cc2C(=O)N([C@H](C)CO)C[C@@H]1C` reads “inactive”; that for `Cc1cc(C)n2nc(Sc3ncccc3[N+](=O)[O-])nc2n1`, “inactive”. To `O=C(CSc1ccsc1[N+](=O)[O-])NCc1ccccc1` belongs “inactive”; to `CCCNC(=O)N1C[C@H](O)COC[C@@H]2O[C@H](CC(=O)N[C@H]3CCN(Cc4ccccc4)C3)CC[C@H]21`, “inactive”; to `CCC(=O)N[C@@H]1CC[C@H](CCNC(=O)Nc2ccc(C(F)(F)F)cc2)O[C@H]1CO`, “inactive”.

Turning to `Cc1ccc(S(=O)(=O)N[C@H]2C=C[C@@H](CC(=O)NC3CCCCC3)O[C@@H]2CO)cc1`, the compound was called inactive. The result for `Cc1ccc(S(=O)(=O)N(C)C[C@@H]2Oc3c(NC(=O)C4CCCCC4)cccc3C(=O)N([C@H](C)CO)C[C@@H]2C)cc1` reads “inactive”; that for `Cc1ccc(N(C)S(=O)(=O)c2cccc(C(=O)NCCCN3CCCC3=O)c2)cc1`, “inactive”.

With `CCCCN(CC(=O)NC1CCCC1)C(=O)C(=O)Nc1ccc2c(c1)OCCO2`, the compound was called inactive. On to `O=C(O)c1ccc(/C=C2\SC(=S)N(NC(=O)c3ccccc3)C2=O)cc1`, for which the compound was called inactive.

In the case of `CNC[C@@H]1Oc2ccc(NC(=O)Nc3cccc4ccccc34)cc2C(=O)N([C@H](C)CO)C[C@@H]1C`, the compound was classed as inactive. Turning to `C[C@@H]1CN([C@H](C)CO)C(=O)c2cc(C3=CCCC3)cnc2O[C@@H]1CN(C)Cc1ccc(F)cc1`, the result was inactive. To `CCN1C(=O)[C@H]2[C@@H](c3ccc(-c4ccc5c(c4)OCO5)c(OC)c3)N[C@@](C)(C(=O)OC)[C@H]2C1=O` belongs “inactive”; to `Nc1nnc(COc2ccc(Br)cc2Br)s1`, “inactive”; to `CCc1nc2c(OCc3ccccc3OC)cccn2c1N(C)C(=O)C(C)C`, “inactive”. The result for `CCNC(=O)C[C@@H]1CC[C@@H](NS(=O)(=O)c2ccc(F)cc2)[C@H](CO)O1` reads “inactive”; that for `CCN(C[C@H]1[C@H](c2ccccc2)[C@H](CO)N1C(C)=O)C(=O)c1ccccn1`, “inactive”. To `Cn1c2ccccc2c(=O)c2ccc(C#Cc3ccc(N)cc3)cc21` belongs “inactive”; to `CCCCNS(=O)(=O)c1ccc2nc(-c3cccnc3)cc(C(=O)NC(C)CC)c2c1` (configuration not stated), “inactive”. Consider `CC(OC(=O)C1=COCCO1)C(=O)Nc1ncc(Cl)cc1Cl` (configuration not stated), for which the compound was classed as inactive. To `CC(=O)Nc1ccc(S(=O)(=O)c2ccc([N+](=O)[O-])cc2)cc1` belongs “inactive”; to `O=C(c1cnccn1)N1CC(=O)N2[C@H](CO)[C@@H](c3ccc(-c4ccc(F)cc4)cc3)[C@H]2C1`, “inactive”; to `CCOc1ccc(N(CC)C(=O)CCS(=O)(=O)c2cccc3nonc23)cc1`, “inactive”. As to `CO[C@H]1CN(C)C(=O)c2ccc(NC(=O)C3CCCCC3)cc2OC[C@@H](C)N(Cc2nccs2)C[C@@H]1C`, the call was inactive. The result for `COc1ccc(S(=O)(=O)Nc2cccc3c2O[C@@H](CN(C)S(=O)(=O)c2c(C)noc2C)[C@H](C)CN([C@@H](C)CO)C3=O)cc1` reads “inactive”. Consider `CC(C)(O)C#Cc1ccc([C@H]2[C@H](CO)N3CCCCN(C(=O)c4ccc(F)cc4)C[C@@H]23)cc1`, for which the outcome was inactive. To `CCOCCCNC(=O)c1ccc2c(c1)N(CC)C(=O)c1ccccc1S2=O` (configuration not stated) belongs “inactive”; to `COc1ccc(-c2cc(C(=O)NCc3ccco3)c3ccccc3n2)c(OC)c1`, “inactive”. The result for `O=C(Nc1ccccc1F)N[C@@H]1CC[C@H](CCNC(=O)C2CCCCC2)O[C@H]1CO` reads “inactive”; that for `Cc1ccc(C(=O)NC2CC(=O)N(c3ccc4c(c3)OCCO4)C2)cc1[N+](=O)[O-]` (configuration not stated), “inactive”; that for `O=C1CC(c2ccccc2)NN1` (configuration not stated), “inactive”. On to `O=C(CCN1CCCCC1)N[C@H]1CC[C@@H](CCNS(=O)(=O)c2ccc(Cl)cc2)O[C@H]1CO`, for which the call was inactive. Regarding `CC(C)NC(=O)N(C)C[C@@H]1Oc2cc(-c3ccncc3)ccc2S(=O)(=O)N([C@H](C)CO)C[C@H]1C`, the compound was called inactive.

Consider `O=C(Nc1cc(Cl)ccc1O)C1CC(c2c(F)cccc2Cl)=NO1` (configuration not stated), for which the compound was called inactive. The result for `COc1ccc(N(CC(=O)NC2CCCCC2)C(=O)CNC(=O)c2cccs2)cc1OC` reads “inactive”; that for `O=C(NCCS(=O)(=O)NCCCc1ccccc1)c1ccccc1`, “inactive”. The result for `CCCNC(=O)N1C[C@H](O)COC[C@@H]2O[C@@H](CC(=O)NCCCN3CCOCC3)CC[C@H]21` reads “inactive”; that for `COc1ccc(C(=O)CC(=O)C(=O)Nc2c(C)cccc2C)cc1`, “inactive”. To `COc1cccc(S(=O)(=O)N2CC[C@@H]3[C@@H](CO)Nc4ccc(C#Cc5ccccc5)cc4[C@@H]32)c1` belongs “inactive”; to `Cc1ccc(S(=O)(=O)Nc2ccc3c(c2)nc(CCN2CCN(c4ccccn4)CC2)n3C)cc1`, “inactive”; to `C[C@H](NC(=O)C[C@@H]1C[C@@H]2c3cc(NC(=O)Nc4ccc(C(F)(F)F)cc4)ccc3O[C@@H]2[C@@H](CO)O1)c1ccccc1`, “inactive”.

As to `O=C(COC(=O)/C=C/c1ccc(Br)o1)Nc1ccc2[nH]c(=O)[nH]c2c1`, the outcome was inactive.

For the compound `CCCN(CCC)Cc1cc(=O)oc2cc(C)c(C)cc12`, the compound was classed as inactive. To `C[C@@H]1CN([C@@H](C)CO)C(=O)c2cccc(NC(=O)C3CC3)c2O[C@@H]1CN(C)S(C)(=O)=O` belongs “inactive”; to `C[C@H]1CN([C@@H](C)CO)C(=O)c2cc(C#CC3CCCCC3)cnc2O[C@H]1CN(C)Cc1cncnc1`, “inactive”; to `COc1ccc(C2=NN(CCC(=O)NC3CCC(C)CC3)C(=O)CC2)cc1` (configuration not stated), “inactive”. To `O=C(O)COCC(=O)Nc1ccc(-n2nc(C(F)(F)F)cc2-c2cccs2)cc1` belongs “inactive”; to `COc1nnc(-c2ccc(C)c(S(N)(=O)=O)c2)c2ccccc12`, “inactive”; to `Cc1ccc(S(=O)(=O)N(C)C[C@H]2Oc3ccc(NC(=O)Nc4ccccc4)cc3C(=O)N([C@@H](C)CO)C[C@H]2C)cc1`, “inactive”.

With `CCCNC(=O)c1ccc2c(c1)nc(C)n2-c1cccc(C)c1`, the call was inactive. To `O=C(C[C@@H]1CC[C@@H](NC(=O)NC2CCCC2)[C@H](CO)O1)NCc1ccc(F)cc1` belongs “inactive”. To `CN1c2ccc(-c3cccc(C#N)c3)cc2[C@H]2[C@H](CCN2S(=O)(=O)c2ccccc2F)[C@H]1CO` belongs “inactive”; to `C[C@@H]1CN([C@H](C)CO)C(=O)c2c(c3ccccc3n2C)-c2ccccc2CO[C@H]1CN(C)S(=O)(=O)c1ccccc1`, “inactive”; to `C[C@H](CO)N1C[C@H](C)[C@H](CN(C)Cc2ccccc2)Oc2c(NC(=O)CCCCCC(=O)Nc3ccccc3N)cccc2C1=O`, “inactive”. Regarding `CC(C)n1nnnc1C1c2ccccc2C(=O)N1Cc1cccc(F)c1` (configuration not stated), the result was inactive. On to `CC(C)Cc1cc(C(=O)NCCCN2CCOCC2)no1`, for which the result was inactive.
